Assay results taken from the supplement of paper PMC3334620.
Over roughly 33,000 sequences, “E-score (-0.5 to 0.5)” has its median near -0.0059; the highest 2% begin near 0.26. This is one part of a sample in which the highest values are shown more often than they occur.

Target: T1, Cin5 (UniProt P40917)
T1 sequence: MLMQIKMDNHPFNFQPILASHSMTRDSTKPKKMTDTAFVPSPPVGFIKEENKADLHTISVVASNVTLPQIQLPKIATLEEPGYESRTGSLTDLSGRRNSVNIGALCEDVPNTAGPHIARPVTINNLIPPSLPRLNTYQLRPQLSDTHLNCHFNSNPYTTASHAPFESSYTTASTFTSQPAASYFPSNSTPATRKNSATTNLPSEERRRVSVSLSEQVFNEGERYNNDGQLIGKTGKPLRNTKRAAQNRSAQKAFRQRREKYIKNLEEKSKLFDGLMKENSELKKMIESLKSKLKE
Assay: PBM E-score (8-mer binding enrichment) (E-score (-0.5 to 0.5)); higher = stronger / more preferred TF binding
Settings: protein concentration: 100 nM; construct: GST-full length
Description: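 Universal 'all 10-mer' protein binding microarrays (Agilent AMADID 015681) probed with GST-tagged S. cerevisiae TFs (full-length or DBD) made by in vitro transcription/translation (PURExpress), about 100-200 nM. Bound TF was detected with fluorescent anti-GST. Each ungapped 8-mer (which stands for itself and its reverse complement) is scored by the PBM enrichment score (E-score), a modified Wilcoxon-Mann-Whitney statistic from -0.5 to +0.5, computed with the Universal PBM Analysis Suite. Scale: above 0.35 generally sequence-specific binding.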

Sequence	PBM E-score
AAGATATG	0.268
ATATAACA	0.284
CCATCACG	-0.0302
GTGCAAAA	-0.037
AATGAAAC	0.169
CCGGTACA	-0.00292
ATATATAG	0.26
CTAAGGCA	-0.173
GTATATAC	0.104
GTGCAAGA	0.0774
ATATATTG	0.088
GAAGATTA	0.197
AATCCTAA	0.0229
ATGAATAA	0.142
GCGATTAA	0.209
TCCGCTAA	-0.0291
CTAATATA	0.0911
AGGTAATC	0.313
GTACCATA	-0.04
AATACAAG	0.294
CTAATACC	0.104
ATCATAAA	0.131
ATTGGGTG	0.282
ATATTGTA	0.151
GATATGTA	0.189

Sequence	PBM E-score
TTAATTAA	0.183
ACTAAACC	-0.0367
GATGATTA	0.23
GTTAGCTA	0.0147
CTTTGCCC	-0.199
TGATAAAA	0.0968
ACGAAGAG	-0.0165
CGAATGAC	0.275
GTGTGATA	0.2
GACAGACA	0.16
CTTACATA	0.358
GAAGCAGC	-0.162
GGAATTGA	0.199
GATATTAC	0.315
CGTACATA	0.191
TTAACTAA	0.343
GTAGTAAA	0.149
GCTTACCA	0.381
CAAATATG	0.117
GCCAGCCA	-0.193
ACGTTGCT	0.188
AGGTTTAT	0.251
ACGTATTA	0.298
GTCAGCGA	-0.0481
TACATCCA	0.0256

Sequence	PBM E-score
CCATCATC	0.0863
CATCGATG	0.0124
ATTACACG	0.0848
AAGCTTAA	0.164
CCTTAGGA	0.0118
TAATGACA	0.237
AAAATATA	0.159
ATATATGG	0.24
AAAAAACA	0.284
ACTATTCG	0.224
CAATTATA	0.126
ATTACGGA	0.322
ATAGTAGA	0.139
CTTAGCTC	-0.106
CGAACAAG	-0.0215
AATTGTGC	0.124
ATTGATTA	0.317
AAATATTG	0.222
ATTATTAG	0.0574
CAGGGACA	-0.0907
GTGTAGGA	-0.0437
GAGATCTC	-0.0335
GAATCCGA	0.0296
AGTATTAG	0.275
CTTTAATA	0.122

Sequence	PBM E-score
AGGTTCTC	-0.153
CGTAATTC	0.228
AATGCTGA	0.118
CACTTACG	0.112
ATGATTAG	0.223
AGGATAGC	-0.064
ATTGGTGC	0.134
ATATCGAT	0.265
AAGCTTAG	0.306
AAGTAACT	0.186
ACCATACC	-0.0386
CCCTATTA	-0.0143
ACGTCAGC	0.394
AGGGGGGC	-0.479
ATTTGTAA	0.326
CCATTACG	0.0601
CCTTTAAG	-0.107
CTCTGAGC	-0.2
ATATCATG	0.0651
AAGGTATA	-0.0348
CCAATATA	0.0434
AAATTATT	0.183
ATCAATTG	0.232
GGATGGCA	0.27
TATGGTAA	0.288

Sequence	PBM E-score
ACACACCG	-0.137
CAATCCCC	0.0168
GGAAGTCA	0.0165
CCGTTGGC	-0.124
ACCCATTG	-0.0482
ACTATATA	0.309
CAAGTCCG	-0.109
ATGGCTGC	-0.0428
ATAAATTA	0.349
ATTAAAAA	0.162
AGTTTCTG	0.0528
CCGCGCGA	0.186
ATCACGTG	0.124
GTAACGCA	0.0946
AGCGCCCA	-0.243
ACGCCCGA	-0.032
AAAGAAAA	0.112
CGGAGACC	-0.167
CTTTATAA	-0.0352
GTAATCTA	0.354
TAATCGCA	0.294
ATTTTACC	0.237
GGAACCAC	-0.0344
TAAATGTA	0.191
AGAGAGCC	-0.283

Sequence	PBM E-score
CTTAGGTA	0.337
ATTATATC	0.197
ATGGTAGG	-0.0925
AAATATAA	0.203
CCACCTCC	-0.266
GATCCCAA	-0.0221
GTTGCGTA	0.068
CTAATACA	0.161
GTTAACTA	0.205
ATAGATAG	0.0352
AAAAGCCC	-0.0247
AAACGTAA	0.234
GACCTTCC	-0.147
TAGTATCA	0.296
TACTAATA	0.193
TCATATGA	0.272
GGCTGCAC	-0.148
GGTATACC	-0.0512
CCGAATTA	0.0794
AAATGGAA	0.0906
GTCCGTTA	0.12
TAACATGA	0.071
CATCAAAC	0.0949
ATGATAGC	0.269
GTAGTCAC	-0.185

Sequence	PBM E-score
TAGATCGA	0.0888
AACAATAC	0.187
ATGCACTA	-0.0624
GCTTACTA	0.388
AAATAAGT	0.12
ATCATTAA	0.221
ATTATTAA	0.316
GAATGGAA	0.181
AACGGGAG	-0.0138
TCACCGGA	0.0333
ATTACGTC	0.371
AACCCATA	0.29
CCTGATTA	0.252
CTTACACC	-0.0748
CTCCCTTC	-0.312
CCAAATTA	0.187
TATACAAA	0.169
CGCAACTA	0.267
TCATTAAA	0.353
AATCTACC	0.138
ACGTATCA	0.156
CTCGTAAG	0.304
ATGCATCG	0.098
GTAATATA	0.323
GTAATTTA	0.27

Sequence	PBM E-score
ACAACATA	0.268
AAATTACG	0.171
CAAGCGAA	0.187
GTGCCAGA	-0.293
ATAAAGTC	0.113
AGTCGGCA	-0.0519
CAGTTACC	-0.0935
CGTTGCGA	-0.0384
GGGTCCAA	-0.0685
AAGCAATC	0.165
CGGACGAA	0.15
AGTACATG	0.118
GGTGCTTA	0.0985
GGGCAGGA	-0.00266
TATAATGA	0.21
ACCCTGGA	-0.243
ATAGGTCA	0.0611
CTTATCTC	0.0536
CTTTGGTA	-0.205
CCAAAGCG	-0.0566
CCAAAATA	0.113
GCGTTAAC	0.00491
ACTGTAAG	0.143
GCTTATCA	0.285
CACGCGAA	-0.0826

Sequence	PBM E-score
ACATAAGT	0.195
GCTACGGA	-0.165
GAAACTAA	0.0253
AGTTCGCA	0.0133
GAGGGCCC	-0.254
ATTTTATG	0.208
CTTCCAAA	0.0243
AATAGATA	0.269
GATCAACA	-0.0699
ATTACAAT	0.153
ACTTAATC	0.133
CACATAGC	-0.142
CTACATAA	0.0697
GCTTACGA	0.414
CTGCTTCC	-0.178
CACTGAGG	-0.0826
GCAAAGTA	0.175
AATGTAAT	0.301
ATATTGAT	0.249
CTTATATC	0.232
AGACCCAG	-0.097
CAATTATC	0.277
ACCTTACA	-0.0412
CTTATATA	0.348
ATATGATA	0.314

Sequence	PBM E-score
GAATTCCA	0.173
GCACATAA	0.0702
CATATTTA	0.157
ACCATCGG	-0.108
CTAGCCGC	0.0223
ATTTTACG	0.271
GCGATTCA	0.0512
GACTCGTA	-0.2
AATTATGA	0.257
CTGTCTAA	-0.0712
ACCGTTAT	-0.0275
CTATAGTC	-0.063
CGGAAATC	0.137
ACCAATAC	0.104
AAGAGAAG	-0.0313
ATCACAGA	-0.0171
AATATTCC	0.289
ACCTATAA	-0.0275
GGTCCGCA	-0.0684
AACGCGCT	-0.0706
AATATTGG	0.154
AATTCACA	0.258
AGCTTACT	0.201
GGGGATTA	0.253
AATAGTAG	0.144

Sequence	PBM E-score
ACAATAAT	0.267
ATAATACG	0.213
GCGATAGA	0.0484
CTATATAG	0.103
TATAGTGA	-0.0129
CGAGCTCG	0.0762
ATGGACGC	-0.0507
ATCAGCAA	0.0322
GGCGCGGA	-0.189
CTAATAAA	0.164
ACCTATTA	0.267
GATTCTCC	-0.134
AGTATTTA	0.0905
TAATATCA	0.26
GTCAGCAA	0.267
CATATTAA	0.275
CGATTACA	0.177
AGATGATG	0.27
CTGATAAC	-0.054
GTATTACA	0.34
GAGCAGAA	-0.0414
ATCAGTGG	0.0229
CTATTCCA	0.215
ACGCAGCC	-0.0404
GTTAATAA	0.186

Sequence	PBM E-score
CCCGTAAC	-0.0624
ACGTATTG	0.0396
ATTAATCA	0.263
ATAAGCAT	0.118
TACTTCGA	0.183
AATATTAA	0.304
GCGCTGAA	-0.2
CACGGAGG	-0.173
ACGCAAAT	-0.0291
AGAGCGCA	-0.168
CCTTCCAG	-0.127
CTGTGACC	0.0399
CACTATGG	-0.15
GATATTCC	0.0678
CACGTTGA	-0.095
CATAATTC	0.138
ATTACAGG	0.244
AAACCTTG	0.072
ATATTCCG	0.179
GTATAATA	0.253
AACAAGTT	0.0368
AATTAGAT	0.294
ATAACGTC	0.0919
ACAATACC	0.278
CCTTATCA	0.0994

Sequence	PBM E-score
CTAAACTC	-0.0293
GTCTATTA	0.0891
ATCTGAAT	0.0915
GTAAATTA	0.192
CTGACATA	0.153
ATGCTACA	-0.0162
GCATGATA	0.168
CTTAATGA	0.0487
ATTCATTC	0.299
TATAACAA	0.295
AATACTAT	0.214
GTGGAATA	0.193
GCAGATAA	0.0212
GAATCGCA	-0.0879
AAGATATA	0.152
AATATGAT	0.297
GCAGGAGC	-0.285
TAATGATA	0.298
CGTAGACG	-0.217
ACGAAGAA	0.284
CGACGTCC	0.0493
CTCACGCA	0.274
CAAATATC	0.282
CTGGTTTC	0.0335
TAACGTAA	0.415

Sequence	PBM E-score
CATTCTGG	0.0333
GAATATTC	0.265
GAATAATA	0.291
ATGATTCG	0.053
AGCGATTA	0.127
ACCATTCA	0.0437
CATAATCA	0.385
CACTGTAC	-0.0867
AGCATCTA	0.00891
CTCATTTC	-0.04
TACTTGCA	0.141
ACTCCTAA	0.00319
ATTTGTTA	0.179
CACTTACA	0.127
TCTTCCCA	-0.177
AATCAGTC	0.0788
ACAATACT	0.237
CATCGTAA	0.0929
AAATCCAC	0.0254
ATATAGTA	0.235
